This passage reports growth results from PubChem BioAssay (NCI).

Structures are written as SMILES. This is part of a sample that, as a whole, favours compounds with a hit. Of some 83,000 tested, about 20% had one in any assay.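 Cell lines were cultured in 96-well plates, exposed to a single compound concentration, and assessed for percent growth 48 hours later.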 The source made the active and inactive calls.

The test system of the assay is HT29 colon. Description: NCI-60 one-dose screen, 48 h (100 = growth as untreated, 0 = no growth, -100 = all killed). As to conditions: 10 µM unless noted. As for the experimental part:
Growth inhibition of the HT29 human tumor cell line is measured as a screen for anti-cancer activity. Cells are grown in 96 well plates and exposed to the test compound for 48 hours. Compounds are tested at a single concentration, which is 10^-5 M for most compounds. The reported endpoint is percent growth (GI% or GIPRCNT), where numbers from 0 - 100% represent growth inhibition, and numbers from -100% - 0 represent cell death. For example, a value of 40 represents 60% growth inhibition. A value of 0 means no net growth occurred over the course of the experiment. A value of -40 indicates 40% of cells at the beginning of the experiment died by the end of the experiment. A value of -100 means all cells are dead at the end of the experiment.
NCI-60 Human Tumor Cell Lines Screen was performed using the standard one-dose NCI protocol, which is described in more detail at https://dtp.cancer.gov/discovery_development/nci-60/default.htm.
Compounds with GIPRCNT values below 10 were considered active. Activity score was based on GIPRCNT using the following formula: […]
Score is 0 for GIPRCNT values of 100 or above, 50 for GIPRCNT values of 0, and 100 for GIPRCNT values of -100.
With `C=C[C@H]1C[C@@H]2C[C@@H]3[C@H]4C/C=C\C(=O)NCCCC5NC(=O)C(=C(O)/C=C/[C@@H]4CC(=O)[C@H]3[C@@H]2[C@H]1C)C5=O` (stereo not given in full), the growth is -76% (active). As for `CC(C)(C)[Si](C)(C)OC1[C@@H](COC(=O)NC(=O)CCl)O[C@@H](n2cnc3c(N)ncnc32)[C@H]1O[Si](C)(C)C(C)(C)C` (stereo not given in full), the growth is 32.3% (inactive). Turning to `O=C1c2c(c3c4cc(Br)ccc4[nH]c3c3ccc4ccccc4c23)C(=O)N1O`, the growth was 30% (inactive). With `Cc1nc2nc(C(F)(F)F)[nH]c2nc1C` the figure was 107% (inactive); with `Clc1ccc2c(N3CCN(c4ccnc(NC5CCCCC5)n4)CC3)ccnc2c1`, 3.22% (active). Consider `COc1cc(/C=N/NC(=O)c2cnn3c2NC(c2ccccc2)C3)ccc1OC1CCCC1` (stereo not given), for which the growth was 11.8% (inactive). For the molecule `O=C(O)C[C@H](O)C[C@H](O)/C=C/c1c(C2CC2)nc2ccccc2c1-c1ccc(F)cc1`, the growth was 107% (inactive). For `O=C(CCCCCCC(=O)Nc1ccc2c(c1)/C(=C/c1ccc[nH]1)C(=O)N2)NO` the value was 8.62% (active); for `CCCCC(CCCC)(S(=O)(=O)CC)S(=O)(=O)CC`, 105% (inactive). Consider `COc1cc(C2C3=C(COC3=O)N(CCO)c3cc4c(cc32)OCO4)cc(OC)c1O` (stereo not given), for which the growth was 8.44% (active).

`COc1ccc(-c2[nH]ncc2Nc2cc(OC)c(OC)c(OC)c2)cc1`: the growth was 26.2% (inactive).

Turning to `O=C(N/N=C(\CS(=O)(=O)c1ccccc1)c1cc2ccccc2oc1=O)c1ccccc1`, the growth was 108% (inactive). For `N#Cc1ccc(C(F)(F)F)nc1N1CCC(C(=O)Nc2ccc(Cl)cc2)CC1` the value was 51.5% (inactive); for `O=[N+]([O-])c1cc2c(cc1Br)-c1ccccc1C2`, 95.9% (inactive).

For `Cc1ccc(S(=O)(=O)N2CCc3ccc(O)c4c3C2Cc2cc(Cl)ccc2-4)cc1` (stereo not given), the growth is 103% (inactive). Turning to `CN1CCN(c2nc(-c3ccncc3)nc3sc4c(c23)CCCCCC4)CC1`, the growth is 24.3% (inactive). For `CC(C)(C)[Si](C)(C)OC1[C@@H](CNC(=O)NC(=O)CCl)O[C@@H](n2cnc3c(N)ncnc32)[C@H]1O[Si](C)(C)C(C)(C)C` (stereo not given in full) the value was -74.7% (active); for `CCOC(=O)c1cnn(CC(O)c2ccc(F)cc2)c1NC(=O)Nc1ccccc1F` (stereo not given), 117% (inactive); for `CC(C)OC1=C(Cl)C(=O)c2ccccc2C1=O`, 113% (inactive).

Turning to `COc1ccc(/C=N/NC(=O)c2cnn(CC(O)Cc3ccccc3)c2N)cc1OC1CCCC1` (stereo not given), the growth is 93.6% (inactive). For `C[C@@H](Oc1cc(-c2cnn(C3CC4(CCNCC4)C3)c2)cnc1N)c1c(F)ccc(Cl)c1Cl` the value was -56.6% (active); for `O=c1[nH]c(=O)n(Cc2ccc(F)cc2)cc1F`, 114% [50 µM] (inactive). For `CON=C1C[C@]2(C[C@@H]3C[C@@H](C/C=C(\C)C[C@@H](C)/C=C/C=C4\CO[C@@H]5[C@H](O)C(C)=C[C@@H](C(=O)O3)[C@]45O)O2)O[C@H](/C(C)=C/C(C)C)[C@H]1C` the value was 32.4% (inactive). For `CC(=O)Nc1ccccc1-c1n[nH]c(=O)[nH]c1=O` the value was 90.7% (inactive); for `Cc1c(C)n(CC(O)CNC2CCCCC2C)c2ccccc12` (stereo not given), -49.6% (active). In the case of `COc1ccc(OC)c(/C=C2\Oc3cc(O)ccc3C2=O)c1`, the growth was 100% (inactive). With `CCCCOC(=O)C1OC(Oc2ccc3c(C)cc(=O)oc3c2)[C@@H](OC(C)=O)C(OC(C)=O)C1OC(C)=O` (stereo not given in full) the figure was 104% (inactive). For `NC(=O)c1cc(I)ccc1NC(=O)COc1ccccc1` the value was 7.08% (active). With `O=C(Nc1nc2ccccc2[nH]1)C(=O)Nc1nc2ccccc2[nH]1` the figure was 107% (inactive). Regarding `COc1cccc(C2C3=C(COC3=O)N(CCO)c3cc4c(cc32)OCO4)c1` (stereo not given), the growth was 0.226% (active). With `C(=C\c1ccccc1)/CN1CCN(C(c2ccccc2)c2ccccc2)CC1` the figure was 83.1% (inactive); with `Cc1ccc(S(=O)(=O)N2CCc3ccc(O)c4c3C2CCc2ccccc2-4)cc1` (stereo not given), 100% (inactive). With `COc1cc(/C=C2\C(=O)Nc3ccccc32)cc(OC)c1O` the figure was 75.7% (inactive). With `COc1ccc(NC(=O)c2ccc3c(c2)nc(-c2ccc(Cl)cc2)n3-c2cc(C(C)(C)C)[nH]n2)cc1` the figure was 116% (inactive); with `Nc1nc(N)c(C=Nc2ccc(Br)cc2)c(Nc2ccc(Br)cc2)n1`, 101% (inactive); with `C=C1CC[C@@H]2[C@@](C)(CCC[C@]2(C)C(=O)O)[C@@H]1CC[C@H](CO)CCO`, 104% (inactive).

On to `CC[Si](CC)(CC)OC1[C@@H](O[Si](CC)(CC)CC)[C@@H](CNC(=O)NC)O[C@H]1n1cnc2c(NC(=O)Nc3ccccc3)ncnc21` (stereo not given in full), for which the growth is 50.2% (inactive).

With `Nc1cc(Br)c(-c2nnc(CCC(=O)c3nc4ccccc4[nH]3)o2)c(Br)c1`, the growth is 84.1% (inactive). For `CC1=CN2C(=NC3=C(CCCC/C3=C\c3ccccc3)C2c2ccccc2)S1` (stereo not given) the value was 91.7% (inactive); for `O=C(CCc1nnc2sc(/C=C\c3ccccc3)nn12)c1nc2ccccc2[nH]1`, 36.8% (inactive).
